Rows were chosen to be rich in hits. Some 4% of all compounds tested hit in one or more screens of this group.
D1 PAM: Potentiators of Human D1 Dopamine Receptor: qHTS; D(1A) dopamine receptor (Homo sapiens), P21728; HEK293 TREx D1 cells, calcium flux, dopamine EC20 potentiation; potentiation, % at 10 µM; 360,000 tested, 0.036% active; in the data active means potentiation above about 30%; further: 0% is about no effect
Target sequence (P21728 whole entry, looked up): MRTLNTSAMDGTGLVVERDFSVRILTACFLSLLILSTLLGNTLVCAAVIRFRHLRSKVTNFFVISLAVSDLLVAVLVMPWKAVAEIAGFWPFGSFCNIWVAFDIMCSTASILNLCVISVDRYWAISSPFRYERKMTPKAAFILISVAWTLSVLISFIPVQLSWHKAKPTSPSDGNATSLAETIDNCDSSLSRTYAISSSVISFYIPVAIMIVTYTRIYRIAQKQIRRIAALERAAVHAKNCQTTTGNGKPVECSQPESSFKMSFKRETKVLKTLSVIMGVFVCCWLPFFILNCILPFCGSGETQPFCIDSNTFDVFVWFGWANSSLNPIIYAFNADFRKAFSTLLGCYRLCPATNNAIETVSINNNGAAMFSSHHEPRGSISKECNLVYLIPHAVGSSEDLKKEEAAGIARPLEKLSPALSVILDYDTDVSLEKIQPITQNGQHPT
TRHR ag: qHTS for Small Molecule Agonists and Allosteric Enhancers of Human TRH Receptor: Primary Screen for Agonists; Thyrotropin-releasing hormone receptor (Homo sapiens), P34981; TRHR cells, calcium flux fluo-8, FDSS agonist mode; activation, % at 2 µM; 360,000 tested, 0.18% active; AID 493084, 2011; further: 0% is about no effect
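Fluo-8-loaded TRHR cells; 10 s baseline, compound added, kinetic Ca2+ fluorescence read 1/s, agonist mode.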
TRHR enhancer: qHTS for Small Molecule Agonists and Allosteric Enhancers of Human TRH Receptor: Primary Screen for Enhancers; 360,000 tested, 0.66% active; Thyrotropin-releasing hormone receptor (Homo sapiens), P34981; TRHR cells, fluo-8 calcium fluorescence, EC20 TRH enhancement; enhancement, % at 2 µM; in the data active means enhancement above about 30%; further: 0% is about no effect
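TRHR-expressing cells loaded with fluo-8 calcium dye were read kinetically (ex 480/em 530) during compound addition, then stimulated with an EC20 of TRH (10 nM final). Enhancement of the Gq-mediated intracellular calcium response was scored.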
Glioma ERSR ind: qHTS for Inducers of the Endoplasmic Reticulum Stress Response (ERSR) in Human Glioma: qHTS | U87-MG GRP78 promoter luciferase reporter, 16 h | Potency, µM, inactives show top-dose activation, most hits filed as activators | 420,000 tested, 0.02% active; active means well fitted activation curve with a large enough effect; further: potency means the concentration at half of the fitted maximal effect; series mostly up to about 76 µM; % of control where 0% means no effect; nearly all actives have a fitted effect of over 35% in size
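Stably transfected U87-MG glioma cells carrying a GRP78-based luciferase sensor; 16 h compound incubation. Luminescence end-point read 10 min after Bright-Glo addition at room temperature.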
D1 antag: Antagonist of Human D 1 Dopamine Receptor: qHTS; HEK293 TREx D1 cells, calcium flux, dopamine EC80; active compounds read low; 360,000 tested, 3.2% active; activity change, negative = inhibition, % at 10 µM; in the data active means activity change below about -30%; further: on the % scale 0 is the no-effect control and ±100 the full control effect
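Calcium flux readout: force-coupled, inducible Hek293 Trex D1 line, cells induced overnight at 30 C with tetracycline, dye-loaded 30–90 min at RT. Antagonism scored against EC80 dopamine challenge given 180 s after compound.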
D1 ag: Allosteric Agonists of the Human D1 Dopamine Receptor: qHTS | HEK293 T-REx D1 cells, calcium flux, agonist mode | activation, % at 2 µM | 360,000 tested, 1% active | AID 504660, 2011; further: 0% is about no effect
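Agonism was scored from calcium flux recorded over 180 s (1 read/s) after pintool compound addition, following a 10-cycle baseline. Cells were inducible force-coupled HEK293 TREx D1, plated overnight at 30 C and loaded with no-wash calcium dye.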
Numbers without * were called inactive; x = no result given. Unless noted, no stated cut-off is given here; in the data, active means activation above about 30%; inactive means the rest.

SMILES	D1 PAM	TRHR ag	TRHR enhancer	Glioma ERSR ind	D1 antag	D1 ag
O=C(O)CCC(=O)Nc1cccc(-c2csc(-c3ccccc3)n2)c1	-1	0	0	-12%	-34*	3
CCOC(=O)c1c(C)[nH]sc1=S	3	-3	33*	-6%	16	1
Oc1ccc(/C=N/n2c(COc3ccccc3)n[nH]c2=S)cc1O	1	0	-10	-6%	-4	1
O=C(c1ccccc1Cl)N1CCN(CCc2ccccn2)CC1	-1	-1	7	-3%	-7	1
O=C(NNC(=O)c1ccc2c(=O)n3c(nc2c1)CCC3)c1cccc(Cl)c1	-7	1	1	-1%	-32*	-3
CC(Sc1nc2ccccc2s1)C(=O)c1c(N)n(C)c(=O)n(C)c1=O (configuration not stated)	-1	0	-4	-1%	-42*	9
Cc1nc2[nH]onc2c2nccc(=O)c12	-1	3	-3	-6%	-39*	4
CCOC(=O)C1CCN(C(C)=C2C(=O)c3ccccc3C2=O)CC1	-5	1	0	-2%	-14	0
O=C1C(c2ccc(F)cc2)N(CCc2ccc(Cl)cc2)C(=O)CN1C1CCCCC1 (configuration not stated)	4	0	0	-2%	0	-2
COc1ccc(CCNCc2c(OC)ccc3ccccc23)cc1OC	-1	0	4	3%	-28	38*
COc1ccc(CNc2nc3ccccc3n2CCN2CCCCC2)cc1	-4	0	-3	-3%	x	5
CCn1c(=O)n(C2=C(CO)CN(CC3CCCCCCC3)CC2)c2ccccc21	x	x	x	1%	x	x
O=C(CSc1n[nH]c(-c2ccccc2Cl)n1)NCCc1ccccc1	1	0	0	-1%	4	0
O=c1[nH]c(-c2ccc(Cl)cc2)nc2c1cnn2-c1ccccc1	-2	0	2	x	9	3
CN1C(=O)Cc2cc(S(=O)(=O)CCC(=O)Nc3ccccc3)ccc21	-2	0	-5	-4%	-24	2
COC(=O)c1c(C)oc2ccc(N(C(C)=O)S(=O)(=O)c3ccccc3)cc12	-10	0	-4	-7%	-66*	2
O=C(CN(Cc1ccc(F)cc1)C(=O)CCC(=O)Nc1nccs1)NCc1ccccc1	-7	0	-2	-3%	-91*	2
Cc1c(NC(=O)OCCNC(=O)COc2ccc(Cl)cc2Cl)sc(=S)n1C	-9	0	5	1%	-43*	15
CN1CCN(c2ccc(NC(=S)NC(=O)c3cccc4c(Br)cccc34)cc2)CC1	-9	0	-6	-4%	-37*	3
CCOC(=O)c1ccc(Nc2nc3nonc3nc2Nc2cccc(C)c2C)cc1	-3	6	-3	2%	-39*	24
O=C(NC(=S)Nc1cccc(Cl)c1N1CCCCC1)c1ccco1	-3	0	4	1%	35	7
O=C(CN(c1ccc(F)cc1)S(=O)(=O)c1ccccc1)NCc1ccco1	-2	-1	-5	-3%	-11	1
N#CCCN1CCN(S(=O)(=O)c2ccc(C3CCCCC3)cc2)CC1	-6	0	0	-3%	-19	0
COc1c(Cl)cc(C(=O)Nc2ccccc2-c2ccccc2)cc1Cl	3	1	11	1%	-31*	3
CCOC(=O)c1c(-c2ccc(OC)cc2)csc1/N=C/C1C(=O)CCCC1=O	-8	12	21	13%	-47*	29
SMILES	D1 PAM	TRHR ag	TRHR enhancer	Glioma ERSR ind	D1 antag	D1 ag
N=c1oc2c3c4c(cc2cc1C(=O)Nc1ccccc1)CCCN4CCC3	-8	94*	-16	6%	-88*	385*
O=C(O)CSc1nnc(CSc2nc3ccccc3s2)n1-c1ccccc1	-7	0	0	-1%	25	2
O=S(=O)(Cc1ccc(Cl)cc1)NCc1ccc2c(c1)OCO2	-2	-3	-8	-2%	-36*	5
CCn1c(-c2c(Cl)c(C)nn2C)n[nH]c1=S	-1	0	4	-3%	48	39*
CNc1nc2cc([N+](=O)[O-])c([N+](=O)[O-])cc2nc1NC	-18	-3	-2	-1%	-14	39*
C=C1CCN([C@@H](Cc2ccccc2)C(=O)NCCCc2ccccc2)S(=O)(=O)c2ccccc21	x	x	x	-5%	x	x
N/C(Cn1cncn1)=N\NC(=O)c1ccc(Cl)cc1Cl	-4	1	3	0%	-1	2
COc1ccccc1NC(=O)C(=O)N/N=C(\C)CC(=O)Nc1ccccn1	-6	-1	-8	-1%	-35*	1
O=C1CC(c2ccccc2)NC(=O)N1 (configuration not stated)	-6	-1	4	-2%	5	-1
Cc1cc(C)cc(NC(=O)C2CCN(S(=O)(=O)c3ccc4c(c3)oc(=O)n4C)CC2)c1	-1	-1	-3	-5%	-34*	-1
CCN(CC)c1ccc(/C=C/C(=O)c2ccc(Br)cc2)cc1	-8	166*	-1	-2%	-67*	425*
CN(C)c1cccc(C(=O)OCC(=O)N(C)c2ccccc2)c1	1	1	0	1%	1	4
CC(=O)c1ccc(S(=O)(=O)N2CCN(c3nc(-c4cccnc4)nc4ccccc34)CC2)cc1	x	1	35*	-2%	1	5
CCOc1cc(NC(=S)Nc2ccc(Cl)cc2)c(OCC)cc1NC(C)=O	1	0	8	2%	-40*	9
COc1ccc(CCNC(=O)C(=O)NCC2OCCCN2S(=O)(=O)c2cc(C)ccc2C)cc1 (configuration not stated)	3	0	-1	-3%	-44*	1
CC(=O)c1c(C)[nH]c(C(=O)Nc2ccccc2Cl)c1C	-7	-1	10	5%	-1	1

Screens as filed in PubChem.
